Results from PubChem BioAssay.
A number with no mark means an inactive call. The list shows a part of the results. Activity calls are given as the source filed them.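 The calls were made as follows, unless noted: active = mean inhibition above 46.68%, the untreated control wells mean plus 3 SD; inactive = the rest.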

Tests used:
[1] = target: Nuclear receptor coactivator 3 (Homo sapiens) (UniProt Q9Y6Q9); assay: NCOA3 GAL4-fusion reporter inhibition – cell-based, luminescence, quadruplicate, confirmation (AID 588792;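 active = mean inhibition over 43.08%, the solvent-only control mean plus 3 SD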;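 also: 0% = DMSO treated cells and 100% = gossypol at 36 µM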); details: HEK293 GAL4-SRC3 luciferase reporter, at 3.6 µM, stronger effect = higher value
Chain of Nuclear receptor coactivator 3 (Homo sapiens) (Q9Y6Q9 whole entry, looked up, the tested form may be a part): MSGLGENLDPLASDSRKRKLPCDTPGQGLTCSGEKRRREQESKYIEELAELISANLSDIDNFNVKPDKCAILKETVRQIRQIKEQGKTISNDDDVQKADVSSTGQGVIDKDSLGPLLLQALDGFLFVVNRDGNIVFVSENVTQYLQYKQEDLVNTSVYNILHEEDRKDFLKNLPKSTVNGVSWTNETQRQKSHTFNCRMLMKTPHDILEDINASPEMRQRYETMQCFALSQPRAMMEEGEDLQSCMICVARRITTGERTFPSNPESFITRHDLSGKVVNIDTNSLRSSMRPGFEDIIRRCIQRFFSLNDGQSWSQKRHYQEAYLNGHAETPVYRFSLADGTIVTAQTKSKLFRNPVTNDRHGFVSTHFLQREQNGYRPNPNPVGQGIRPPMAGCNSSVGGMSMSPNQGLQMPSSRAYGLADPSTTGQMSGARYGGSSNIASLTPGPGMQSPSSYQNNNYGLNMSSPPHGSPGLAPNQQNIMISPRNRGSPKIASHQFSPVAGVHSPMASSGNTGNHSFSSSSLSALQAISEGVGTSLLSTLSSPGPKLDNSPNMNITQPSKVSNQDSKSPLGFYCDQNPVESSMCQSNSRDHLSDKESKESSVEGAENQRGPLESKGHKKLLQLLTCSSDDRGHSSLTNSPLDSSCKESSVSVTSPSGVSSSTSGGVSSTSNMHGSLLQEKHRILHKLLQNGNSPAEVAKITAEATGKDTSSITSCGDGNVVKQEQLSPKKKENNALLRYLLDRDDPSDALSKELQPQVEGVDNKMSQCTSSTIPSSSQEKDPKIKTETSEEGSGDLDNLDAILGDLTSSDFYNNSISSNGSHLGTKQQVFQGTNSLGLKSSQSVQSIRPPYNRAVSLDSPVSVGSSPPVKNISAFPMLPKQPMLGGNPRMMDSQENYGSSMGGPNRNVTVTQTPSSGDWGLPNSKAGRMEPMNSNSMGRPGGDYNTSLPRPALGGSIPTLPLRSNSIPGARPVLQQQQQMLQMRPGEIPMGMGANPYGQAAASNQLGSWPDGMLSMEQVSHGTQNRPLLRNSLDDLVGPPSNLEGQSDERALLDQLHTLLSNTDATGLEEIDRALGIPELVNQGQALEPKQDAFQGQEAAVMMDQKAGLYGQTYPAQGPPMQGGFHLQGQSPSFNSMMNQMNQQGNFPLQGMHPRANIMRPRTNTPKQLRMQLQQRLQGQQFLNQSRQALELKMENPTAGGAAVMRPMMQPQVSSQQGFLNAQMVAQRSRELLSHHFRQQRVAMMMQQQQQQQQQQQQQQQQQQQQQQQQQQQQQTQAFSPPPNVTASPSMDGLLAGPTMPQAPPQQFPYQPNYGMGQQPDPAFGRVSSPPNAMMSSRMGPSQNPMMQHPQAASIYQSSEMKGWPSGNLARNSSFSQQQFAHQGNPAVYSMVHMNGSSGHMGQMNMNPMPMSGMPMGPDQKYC

[2] = tested on: transactivating tegument protein VP16 (Human herpesvirus 1), Gal4-VP16 luciferase reporter; assay: repression of VP16-driven luciferase reporter – cell-based, luminescence, high throughput, counter-screen for SRC3 inhibitor project (AID 588794; in the data active = inhibition above about 30%); details: mammalian cells, at 3.6 µM, stronger effect = higher value
[3] = tested on: transactivating tegument protein VP16 (Human herpesvirus 1); assay: compounds suppressing VP16-driven luciferase signal – cell-based, luminescence, single concentration, counter-screen for SRC2 inhibitor project (AID 652007; in the data active = inhibition above about 36%); details: cell-based VP16 transactivation luciferase reporter, at 8.9 µM, stronger effect = higher value
[4] = target: Nuclear receptor coactivator 2 (Homo sapiens) (UniProt Q15596); assay: inhibition of GAL4-SRC2 driven luciferase expression – cell-based, luminescence, HEK293, triplicate, confirmation (AID 652008;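 active = mean inhibition above 46.5%, the solvent-only control mean plus 3 SD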;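 also: 0% = DMSO-treated cells and 100% = Gossypol at 36 µM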); details: HEK293 GAL4-SRC2 luciferase reporter, at 8.9 µM, stronger effect = higher value
[5] = target: Nuclear receptor coactivator 1 (Homo sapiens) (UniProt Q15788); assay: NCOA1 GAL4-fusion reporter inhibition – cell-based, luminescence, quadruplicate, confirmation (AID 588820); details: HEK293 GAL4-SRC1 luciferase reporter, at 3.6 µM, stronger effect = higher value;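 also: 0% = DMSO wells and 100% = gossypol 36 µM treated wells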
Chain of Nuclear receptor coactivator 1 (Homo sapiens) (Q15788 whole entry, looked up, the tested form may be a part): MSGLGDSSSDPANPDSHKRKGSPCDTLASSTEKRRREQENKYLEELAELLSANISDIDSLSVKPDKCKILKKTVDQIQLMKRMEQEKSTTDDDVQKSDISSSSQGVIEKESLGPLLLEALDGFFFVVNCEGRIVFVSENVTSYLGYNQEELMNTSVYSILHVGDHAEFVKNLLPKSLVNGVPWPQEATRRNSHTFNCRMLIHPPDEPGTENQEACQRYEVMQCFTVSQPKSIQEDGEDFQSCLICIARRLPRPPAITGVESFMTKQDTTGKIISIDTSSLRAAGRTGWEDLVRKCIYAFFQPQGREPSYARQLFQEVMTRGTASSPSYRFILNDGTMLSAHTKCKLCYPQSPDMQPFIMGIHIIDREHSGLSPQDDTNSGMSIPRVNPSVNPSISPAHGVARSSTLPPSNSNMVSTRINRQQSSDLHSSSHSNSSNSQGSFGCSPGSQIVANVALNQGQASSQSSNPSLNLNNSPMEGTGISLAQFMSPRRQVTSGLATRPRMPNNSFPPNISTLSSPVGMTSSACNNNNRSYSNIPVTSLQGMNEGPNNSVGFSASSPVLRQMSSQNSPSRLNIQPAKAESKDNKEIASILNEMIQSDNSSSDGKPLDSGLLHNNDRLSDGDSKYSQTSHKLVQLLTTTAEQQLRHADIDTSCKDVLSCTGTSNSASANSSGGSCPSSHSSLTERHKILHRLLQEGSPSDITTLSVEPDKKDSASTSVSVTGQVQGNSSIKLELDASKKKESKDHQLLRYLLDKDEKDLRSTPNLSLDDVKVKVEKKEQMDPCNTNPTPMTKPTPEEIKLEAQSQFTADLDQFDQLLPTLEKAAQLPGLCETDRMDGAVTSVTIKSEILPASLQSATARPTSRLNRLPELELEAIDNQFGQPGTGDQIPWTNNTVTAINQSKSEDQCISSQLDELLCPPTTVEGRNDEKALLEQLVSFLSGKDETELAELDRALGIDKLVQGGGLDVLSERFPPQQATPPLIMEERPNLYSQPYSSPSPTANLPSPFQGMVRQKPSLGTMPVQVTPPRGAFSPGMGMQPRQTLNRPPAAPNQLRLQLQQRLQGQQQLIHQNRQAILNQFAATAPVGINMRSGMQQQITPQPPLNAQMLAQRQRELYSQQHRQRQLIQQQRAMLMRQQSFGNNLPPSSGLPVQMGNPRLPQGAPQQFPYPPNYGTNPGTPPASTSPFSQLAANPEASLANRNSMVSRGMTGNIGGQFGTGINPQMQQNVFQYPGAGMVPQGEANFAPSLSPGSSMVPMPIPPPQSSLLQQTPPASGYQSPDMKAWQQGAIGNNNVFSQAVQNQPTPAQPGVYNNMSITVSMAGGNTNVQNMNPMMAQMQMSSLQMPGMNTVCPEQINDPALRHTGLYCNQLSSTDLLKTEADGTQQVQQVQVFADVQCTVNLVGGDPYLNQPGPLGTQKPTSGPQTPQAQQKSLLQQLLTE

[6] = repression of VP16-driven luciferase reporter – cell-based, luminescence, high throughput, counter-screen for SRC1 inhibitor project (AID 588824; in the data active = inhibition above about 25%); details: cell-based VP16 transactivation luciferase luminescence; at 3.6 µM; stronger effect = higher value
[7] = StAR promoter reporter inhibitors, counter-screen for LRH-1 inverse agonist project, cell-based, luminescence, high throughput (AID 651611; in the data active = inhibition above about 28%); details: StAR promoter luciferase reporter counterscreen, at 3.6 µM, stronger effect = higher value
[8] = target: Nuclear receptor subfamily 5 group A member 2 (Homo sapiens) (UniProt O00482); assay: NR5A2 activity suppression in reporter cells – cell-based, luminescence, confirmation (AID 651613; in the data active = inhibition above about 42%;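 also: HEK293T cells co-transfected with LRH-1 and StAR promoter luciferase reporter; 0% = vehicle wells and 100% = parental cells lacking receptor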); details: cell-based LRH-1 luciferase reporter, inverse agonism; at 3.6 µM; stronger effect = higher value
Chain of Nuclear receptor subfamily 5 group A member 2 (Homo sapiens) (O00482 whole entry, looked up): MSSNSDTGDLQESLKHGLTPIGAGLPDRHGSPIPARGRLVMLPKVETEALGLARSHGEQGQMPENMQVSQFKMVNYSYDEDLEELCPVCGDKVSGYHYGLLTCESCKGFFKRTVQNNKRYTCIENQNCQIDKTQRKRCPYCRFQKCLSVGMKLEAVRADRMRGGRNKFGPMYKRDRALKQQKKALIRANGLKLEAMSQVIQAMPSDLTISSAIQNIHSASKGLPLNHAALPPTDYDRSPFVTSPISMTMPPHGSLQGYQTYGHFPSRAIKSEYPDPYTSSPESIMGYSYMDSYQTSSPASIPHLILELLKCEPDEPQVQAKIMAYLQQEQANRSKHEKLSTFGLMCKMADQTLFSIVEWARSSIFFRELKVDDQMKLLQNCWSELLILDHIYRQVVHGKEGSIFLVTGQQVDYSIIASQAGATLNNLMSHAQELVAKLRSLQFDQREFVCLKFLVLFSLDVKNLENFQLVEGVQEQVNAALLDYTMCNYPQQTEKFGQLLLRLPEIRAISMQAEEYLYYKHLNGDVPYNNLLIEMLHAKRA

[9] = target: Steroidogenic factor 1 (Homo sapiens) (UniProt Q13285); assay: inverse agonism at SF1 nuclear receptor – cell-based, luminescence, high throughput, counter-screen for LRH-1 inverse agonist project (AID 651614; in the data active = inhibition above about 44%;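 also: cells cotransfected with StAR promoter reporter and SF1 expression vector; 0% = vehicle on cells with receptor and 100% = vehicle on cells lacking receptor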); details: cell-based SF1 luciferase reporter, at 3.6 µM, stronger effect = higher value
Chain of Steroidogenic factor 1 (Homo sapiens) (Q13285 whole entry, looked up, the tested form may be a part): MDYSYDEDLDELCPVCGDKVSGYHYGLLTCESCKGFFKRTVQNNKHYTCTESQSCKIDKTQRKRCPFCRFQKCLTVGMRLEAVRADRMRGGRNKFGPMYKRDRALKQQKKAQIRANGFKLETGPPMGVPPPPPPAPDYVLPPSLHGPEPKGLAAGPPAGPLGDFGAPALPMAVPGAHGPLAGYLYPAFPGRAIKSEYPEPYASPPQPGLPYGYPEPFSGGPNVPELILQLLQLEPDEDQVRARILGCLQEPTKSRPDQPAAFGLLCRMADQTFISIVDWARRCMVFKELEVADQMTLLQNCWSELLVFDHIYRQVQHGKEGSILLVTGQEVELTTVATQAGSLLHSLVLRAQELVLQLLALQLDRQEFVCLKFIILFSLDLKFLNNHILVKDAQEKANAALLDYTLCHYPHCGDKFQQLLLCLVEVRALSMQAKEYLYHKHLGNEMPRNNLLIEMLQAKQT

[10] = compounds suppressing VP16-driven luciferase signal – cell-based, luminescence, high throughput, counter-screen for LRH-1 inverse agonist project (AID 651615; in the data active = inhibition above about 33%); details: Gal4-VP16 luciferase reporter cells, at 3.6 µM, stronger effect = higher value
[11] = target: Receptor-interacting serine/threonine-protein kinase 2 (Homo sapiens) (UniProt O43353); assay: inhibitors of RIPK2 association with NOD2 – fluorescence, CHO cells, BLA complementation, triplicate, confirmation (AID 624370;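 active = mean inhibition across replicates above a set limit taken from the earlier primary screen, cut at about 21% in these data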;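 also: 0% = DMSO-only wells and the high end = clavulanate BLA-blocked wells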); details: CCF4 FRET, at 4.98 µM, stronger effect = higher value
Chain of Receptor-interacting serine/threonine-protein kinase 2 (Homo sapiens) (O43353 whole entry, looked up): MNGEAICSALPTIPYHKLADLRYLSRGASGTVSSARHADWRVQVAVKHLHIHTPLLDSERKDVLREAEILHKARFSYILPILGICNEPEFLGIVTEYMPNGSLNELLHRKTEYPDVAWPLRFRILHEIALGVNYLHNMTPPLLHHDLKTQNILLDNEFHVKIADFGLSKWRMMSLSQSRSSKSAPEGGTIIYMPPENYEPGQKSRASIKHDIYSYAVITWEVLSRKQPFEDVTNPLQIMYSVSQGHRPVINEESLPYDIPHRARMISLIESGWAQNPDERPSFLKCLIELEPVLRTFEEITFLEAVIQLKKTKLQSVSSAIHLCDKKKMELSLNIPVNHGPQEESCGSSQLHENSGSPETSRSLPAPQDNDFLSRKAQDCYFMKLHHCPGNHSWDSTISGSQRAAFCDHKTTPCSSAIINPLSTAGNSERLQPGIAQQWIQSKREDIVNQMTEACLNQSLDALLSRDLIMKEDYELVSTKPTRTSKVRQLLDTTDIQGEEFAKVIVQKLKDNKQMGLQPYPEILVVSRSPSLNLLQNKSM

[12] = BLA reporter readout interference – cell-based, CHO-K1 CMV-bla, CCF4 FRET, fluorescence, artefact control for NOD2-RIPK2 interaction inhibitor project, confirmation (AID 624371;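 active = mean inhibition above the low-control mean inhibition plus three low-control SD, cut at about 11% in these data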;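 also: 0% = DMSO only wells and 100% = clavulanate high control wells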); details: CCF4 FRET ratio, counterscreen, at 4.98 µM, stronger effect = higher value
[13] = target: Photoreceptor-specific nuclear receptor (Homo sapiens) (UniProt Q9Y5X4); assay: retest of NR2E3-NCOR disrupting agonists – cell-based, luminescence, CHO-S two-hybrid, confirmation (AID 624378;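 active = average inhibition above a cutoff equal to the mean inhibition of all tested compounds plus one SD, cut at about 70% in these data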;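 also: 0% = DMSO in NR2E3 cells and 100% = DMSO in cells lacking NR2E3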); details: CHO-S mammalian two-hybrid NR2E3-NCOR, luciferase luminescence; at 3.98 µM; stronger effect = higher value
Chain of Photoreceptor-specific nuclear receptor (Homo sapiens) (Q9Y5X4 whole entry, looked up, the tested form may be a part): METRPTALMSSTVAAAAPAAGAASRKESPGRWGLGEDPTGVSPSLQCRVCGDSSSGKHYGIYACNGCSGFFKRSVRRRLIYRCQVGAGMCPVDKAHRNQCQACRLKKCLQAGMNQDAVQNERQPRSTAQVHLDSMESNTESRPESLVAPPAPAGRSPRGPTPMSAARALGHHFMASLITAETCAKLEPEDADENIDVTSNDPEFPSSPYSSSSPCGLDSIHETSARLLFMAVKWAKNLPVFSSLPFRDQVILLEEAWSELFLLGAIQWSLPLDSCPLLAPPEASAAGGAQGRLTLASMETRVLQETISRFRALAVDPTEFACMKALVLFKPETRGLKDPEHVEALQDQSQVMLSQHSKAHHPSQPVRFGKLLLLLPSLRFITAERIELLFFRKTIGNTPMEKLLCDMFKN

[14] = nonselective effects on VP16 transactivation – cell-based, luminescence, CHO-S, high throughput, counter-screen for NR2E3 agonist project, confirmation (AID 624379;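 active = mean inhibition above a cutoff equal to the average over all tested compounds plus one standard deviation, cut at about 70% in these data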;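 also: luciferase from a UAS reporter driven by GAL4-VP16 transactivation; 0% = DMSO with VP16-transfected cells and 100% = DMSO with cells lacking VP16; higher means less reporter light so more repression of VP16 activity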); details: CHO-S GAL4-VP16 luciferase reporter, at 3.98 µM, stronger effect = higher value

**Q.** With `c1ccc(-c2[nH]c(-c3ccccc3)[n+](CC3CO3)c2-c2ccccc2)cc1` (stereo unspecified) as the compound, how does the inhibition [1] read?
**A.** 13.4%

**Q.** What about the inhibition [2] of the same compound?
**A.** -0.66%

**Q.** And the inhibition [3]?
**A.** 22.1%

**Q.** And the inhibition [4]?
**A.** 30.2%

**Q.** For `Cc1cccc(-n2c(C)nc3ccccc3c2=O)c1C`, which inhibition [5] is on record?
**A.** 2%

**Q.** What about the inhibition [6] of the same compound?
**A.** 9.3%

**Q.** Which inhibition [5] does the source give for `CC(=NNC(=S)N1CC2CCC(CC2)C1)c1nccs1` here?
**A.** 62.2% (active)

**Q.** What about the inhibition [6] of the same compound?
**A.** 74.4% (active)

**Q.** What does the source list for `CCC(c1nnnn1Cc1ccccc1)N1CCC(n2c(=O)[nH]c3ccccc32)CC1` (stereo unspecified)?
**A.** inhibition [5]: -50.1%; inhibition [6]: 0.59%

**Q.** With `C[C@H]1CCC[C@H](O)CCCCCc2cc(O)cc(O)c2C(=O)O1` as the compound, how does the inhibition [5] read?
**A.** -4.86%

**Q.** And the inhibition [6]?
**A.** 15.5%

**Q.** For `CC(C)CNc1c2c(nc3ccccc13)CCC2`, which inhibition [5] is on record?
**A.** 7.81%

**Q.** And the inhibition [6]?
**A.** 17.3%

**Q.** For `CN1C2CCC1/C(=C/c1ccccn1)C(=O)/C2=C\c1ccccn1`, which inhibition [1] is on record?
**A.** -0.02%

**Q.** And the inhibition [2]?
**A.** 80.8% (active)

**Q.** What about the inhibition [3] of the same compound?
**A.** 75% (active)

**Q.** And the inhibition [4]?
**A.** 70.9% (active)

**Q.** For `CCCCn1nnnc1C(CCc1ccccc1)N1CCC(n2c(=O)[nH]c3ccccc32)CC1` (stereo unspecified), which inhibition [5] is on record?
**A.** -23.9%

**Q.** And the inhibition [6]?
**A.** 7.75%

**Q.** With `CC(C)(O)/C=C/C(=O)C(C)(O)C1C(O)CC2(C)C3CC=C4C(C=C(O)C(=O)C4(C)C)C3(C)C(=O)CC12C` (stereo unspecified) as the compound, how does the inhibition [1] read?
**A.** 70.1% (active)

**Q.** And the inhibition [2]?
**A.** 74% (active)

**Q.** What about the inhibition [7] of the same compound?
**A.** 66% (active)

**Q.** And the inhibition [8]?
**A.** 79.3% (active)

**Q.** What about the inhibition [9] of the same compound?
**A.** 78.9% (active)

**Q.** What about the inhibition [10] of the same compound?
**A.** 86.1% (active)

**Q.** What about the inhibition [3] of the same compound?
**A.** 62.2% (active)

**Q.** What about the inhibition [4] of the same compound?
**A.** 96.5% (active)

**Q.** Which inhibition [1] does the source give for `CC1CCC/C=C/C2CC(O)CC2C(O)/C=C/C(=O)O1` (stereo unspecified) here?
**A.** 64.7% (active)

**Q.** And the inhibition [2]?
**A.** 75% (active)

**Q.** What about the inhibition [7] of the same compound?
**A.** 78.9% (active)

**Q.** And the inhibition [8]?
**A.** 86.7% (active)

**Q.** What about the inhibition [9] of the same compound?
**A.** 80.8% (active)

**Q.** And the inhibition [10]?
**A.** 74.8% (active)

**Q.** Which inhibition [5] does the source give for `CCC(c1nnnn1-c1ccc2c(c1)OCCO2)N1CCC(n2c(=O)[nH]c3ccccc32)CC1` (stereo unspecified) here?
**A.** -22%

**Q.** What about the inhibition [6] of the same compound?
**A.** 9.85%

**Q.** For `COc1ccc(-n2nnnc2C(CCSC)N2CCC(n3c(=O)[nH]c4ccccc43)CC2)cc1` (stereo unspecified), which inhibition [5] is on record?
**A.** -13.8%

**Q.** What about the inhibition [6] of the same compound?
**A.** -1.55%

**Q.** Which results are given for `CN1CCN(c2cccc3c2C(=O)c2ccccc2C3=O)CC1`?
**A.** inhibition [5]: 20.1%; inhibition [6]: 14.8%

**Q.** For `CCCOC(=O)c1ccc(-[n+]2c(-c3ccccc3)cc(-c3ccccc3)cc2-c2ccccc2)cc1`, which inhibition [1] is on record?
**A.** 44.1% (active)

**Q.** What about the inhibition [2] of the same compound?
**A.** 65.5% (active)

**Q.** And the inhibition [7]?
**A.** 64.9% (active)

**Q.** And the inhibition [8]?
**A.** 110% (active)

**Q.** What about the inhibition [9] of the same compound?
**A.** 88.8% (active)

**Q.** What about the inhibition [10] of the same compound?
**A.** 96.6% (active)

**Q.** What about the inhibition [3] of the same compound?
**A.** 31.1%

**Q.** And the inhibition [4]?
**A.** 31.8%

**Q.** With `CC(=O)OC1C2(CC3N4C(=O)C5(CO)SSC4(CC31O)C(=O)N5C)OC(C)C(C)(C)C2=O` (stereo unspecified) as the compound, how does the inhibition [1] read?
**A.** 95.9% (active)

**Q.** And the inhibition [2]?
**A.** 94.1% (active)

**Q.** What about the inhibition [11] of the same compound?
**A.** 41.9% (active)

**Q.** And the inhibition [12]?
**A.** 0.4%

**Q.** And the inhibition [13]?
**A.** 98.8% (active)

**Q.** And the inhibition [14]?
**A.** 99.1% (active)

**Q.** And the inhibition [7]?
**A.** 96.3% (active)

**Q.** And the inhibition [8]?
**A.** 110% (active)

**Q.** And the inhibition [9]?
**A.** 98.4% (active)

**Q.** What about the inhibition [10] of the same compound?
**A.** 97.4% (active)

**Q.** For `C1=NCCc2c1[nH]c1ccccc21`, which inhibition [1] is on record?
**A.** 27.8%

**Q.** What about the inhibition [2] of the same compound?
**A.** -13.4%

**Q.** What about the inhibition [7] of the same compound?
**A.** 14.4%

**Q.** What about the inhibition [8] of the same compound?
**A.** 50.2% (active)

**Q.** And the inhibition [9]?
**A.** 44.8% (active)

**Q.** And the inhibition [10]?
**A.** -11.6%

**Q.** What does the source list for `CC(=CCOc1ccc2ccc(=O)oc2c1)C1=CC(=O)C(C)(C)O1`?
**A.** inhibition [5]: 17.3%; inhibition [6]: 35.2% (active)

**Q.** What does the source list for `COc1ccc(-n2nnnc2C(c2cccc(OC)c2OC)N2CCC(n3c(=O)[nH]c4ccccc43)CC2)cc1` (stereo unspecified)?
**A.** inhibition [5]: -18.7%; inhibition [6]: 3.33%

**Q.** With `O=C(c1cn(Cc2ccccc2F)c2ncccc12)C(F)(F)F` as the compound, how does the inhibition [5] read?
**A.** -9.15%

**Q.** And the inhibition [6]?
**A.** -0.44%

**Q.** For `CCN(CC)C(=O)c1ccc(NC(=O)c2cccc(S(=O)(=O)N3CCN(Cc4ccccc4)CC3)c2)cc1`, which inhibition [5] is on record?
**A.** -1.69%

**Q.** What about the inhibition [6] of the same compound?
**A.** 20.8%

**Q.** Which inhibition [5] does the source give for `COc1ccc(-n2nnnc2C(c2cccs2)N2CCC(n3c(=O)[nH]c4ccccc43)CC2)cc1` (stereo unspecified) here?
**A.** -25.6%

**Q.** And the inhibition [6]?
**A.** -13.5%

**Q.** Which results are given for `COC(=O)C1=C(c2ccc(-c3ccccc3)c(F)c2)C[C@@H]2CC[C@H]1N2C(=O)NC1CC1`?
**A.** inhibition [5]: 15.1%; inhibition [6]: 25.6% (active)

**Q.** For `CC(C)c1oc(=O)cc2c1[C@@H](O)[C@H]1OC(=O)[C@@]3(C)C[C@@H](O)[C@@H](O)[C@@]2(C)C13` (stereo partly specified), which inhibition [1] is on record?
**A.** 79.4% (active)

**Q.** And the inhibition [2]?
**A.** 67.4% (active)

**Q.** What about the inhibition [7] of the same compound?
**A.** 84.4% (active)

**Q.** And the inhibition [8]?
**A.** 104% (active)

**Q.** What about the inhibition [9] of the same compound?
**A.** 90% (active)

**Q.** And the inhibition [10]?
**A.** 77.4% (active)

**Q.** And the inhibition [3]?
**A.** 8.02%

**Q.** What about the inhibition [4] of the same compound?
**A.** 13.1%

**Q.** With `COc1ccc(-n2nnnc2C(c2ccccc2)N2CCC(n3c(=O)[nH]c4ccccc43)CC2)cc1` (stereo unspecified) as the compound, how does the inhibition [5] read?
**A.** -22.4%

**Q.** What about the inhibition [6] of the same compound?
**A.** 5.11%
